# HSV replic up = increases HSV replication in cells; HSV replication augmentation in cells, fold increase; maximum fold increase; 0.005% of 220,000 active; AID 1956; in the data active = maximum fold increase above about 1.5; inconclusive = no clear call, values can overlap the other calls; tested in PC3 cells
# Measles CPE = protection of cells from measles virus; Measles virus-infected cells, CPE protection, absorbance; 1.5% of 140,000 active; protection (pct of control), % at 4 µM; in the data active = protection mostly above about 24%, no sharp cut-off; inactive = mostly below about 26%
# Arbovirus anti = arbovirus infection inhibition. arbovirus infection cell-based antiviral screen. inhibition, % at 10 µM. 0.37% of 200,000 active; in the data active = inhibition above about 30%
# ROMK primary = modulators of human ROMK potassium channel | B-score at 10 µM | P48048 | 2% of 130,000 active | Tet-inducible ROMK, thallium flux fluorescence; actives lie on both sides;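 active = signal ratio slope over the read window, or its plate-corrected B-score, at least 3 SD from the plate mean, either direction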;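 also: B-score of the F/F0 ratio slope over 7 to 12 s after thallium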
# Cl transport mod = KCC2 (human) Cl- transport modulation; KCC2 cells, thallium flux FluoZin-2 fluorescence; B-score of Tl+ flux slope (higher = more flux/activation; lower = inhibition) at 10 µM; AID 1456; Q9H2X9; 2.2% of 190,000 active;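 active = thallium flux slope and its plate-corrected score both differing from the plate sample mean at a set confidence after two filtering rounds, in either direction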;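 also: slope of fluorescence scaled to starting intensity during 10 to 20 s after thallium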
# Target sequence (Q9H2X9 whole entry, looked up): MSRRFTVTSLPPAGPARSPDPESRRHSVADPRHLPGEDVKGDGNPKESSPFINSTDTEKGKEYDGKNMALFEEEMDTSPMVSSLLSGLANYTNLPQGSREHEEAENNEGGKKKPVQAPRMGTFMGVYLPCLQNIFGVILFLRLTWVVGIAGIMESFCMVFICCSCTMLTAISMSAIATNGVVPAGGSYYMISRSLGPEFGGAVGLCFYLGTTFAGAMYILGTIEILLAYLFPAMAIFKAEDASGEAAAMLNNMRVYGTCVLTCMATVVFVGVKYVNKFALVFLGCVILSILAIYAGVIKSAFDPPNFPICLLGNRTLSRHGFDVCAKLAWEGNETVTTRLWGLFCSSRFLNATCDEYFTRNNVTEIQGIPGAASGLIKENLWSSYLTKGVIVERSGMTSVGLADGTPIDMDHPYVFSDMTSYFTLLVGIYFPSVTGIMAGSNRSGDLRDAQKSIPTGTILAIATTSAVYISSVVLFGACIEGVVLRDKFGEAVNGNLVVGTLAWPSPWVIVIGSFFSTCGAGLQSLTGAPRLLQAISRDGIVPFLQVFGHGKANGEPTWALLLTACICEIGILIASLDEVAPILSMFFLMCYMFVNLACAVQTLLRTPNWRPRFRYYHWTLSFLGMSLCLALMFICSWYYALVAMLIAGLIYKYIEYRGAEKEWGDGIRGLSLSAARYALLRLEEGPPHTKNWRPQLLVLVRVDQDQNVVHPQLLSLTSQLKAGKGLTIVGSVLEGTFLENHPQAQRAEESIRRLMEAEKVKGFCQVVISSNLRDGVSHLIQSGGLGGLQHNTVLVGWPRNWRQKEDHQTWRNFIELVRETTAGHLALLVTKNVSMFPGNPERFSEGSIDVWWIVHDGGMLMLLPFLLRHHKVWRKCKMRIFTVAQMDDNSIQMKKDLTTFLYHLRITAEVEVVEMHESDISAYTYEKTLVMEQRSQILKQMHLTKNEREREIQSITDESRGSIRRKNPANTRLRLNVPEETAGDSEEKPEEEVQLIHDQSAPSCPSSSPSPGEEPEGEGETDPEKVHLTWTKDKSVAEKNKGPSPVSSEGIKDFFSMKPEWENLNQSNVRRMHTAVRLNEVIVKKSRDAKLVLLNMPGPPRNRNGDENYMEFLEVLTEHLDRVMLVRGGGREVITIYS
# The depositor's hits bear a star; i = inactive; u = inconclusive; x = not tested or not shown. Most compounds without a hit are left out; they make up all but 4% or so of the library.
SMILES,HSV replic up,Measles CPE,Arbovirus anti,ROMK primary,Cl transport mod
O=C(N=NC(=O)c1ccc2c(O)n(CC3CCCO3)c(O)c2c1)c1cccnc1 (centres undefined),i,x,x,x,0.37
Cc1ccc(N2C(=S)NC3c4ccccc4OC2(C)C3C(=O)N(C)C)cc1 (centres undefined),i,x,6,1.1,0.061
Cc1cccc(C(=O)NNC(=O)c2ccc(Br)cc2)c1,i,x,-1,x,x
CCOc1ccccc1NC(=S)NCCc1ccccc1,i,x,26,0.38,-1.5
NC(=S)n1[nH]c(-c2ccc([N+](=O)[O-])cc2)c(N=Nc2cccc(Cl)c2)c1=O,i,x,4,-0.53,5.8*
O=C1NC(=Nc2ccc(O)cc2)S/C1=C/c1ccco1,i,x,-18,-0.022,x
Cc1ccc(-n2c(C)cc(/C=N/NC(=O)c3ccc(CN4CCOCC4)cc3)c2C)cc1,i,71*,-4,x,x
CC(CC(=O)Nc1ccc(C(N)=O)cc1)c1ccccc1 (centres undefined),i,29*,9,x,0.069
O=C(NCCN1CCOCC1)c1cc2n(n1)C(C(F)(F)F)CC(c1ccc(F)cc1)N2 (centres undefined),i,6,-6,-0.0083,x
OCc1nc2ccccc2n1CC(O)COc1ccccc1 (centres undefined),i,29*,4,x,-0.46
O=C(CNc1n[nH]c(=O)[nH]c1=O)N/N=C/C1CC=CCC1 (centres undefined),i,x,x,x,0.56
COc1ccc(OC)c(CC(NC(C)=O)C(=O)NC2CCN(c3cc(C)nc4ncnn34)CC2)c1 (centres undefined),i,x,3,0.86,0.63
O=C(c1ccc(Cl)cc1)N1CCC(=O)N(C(CO)Cc2ccccc2)CC1 (centres undefined),i,x,x,x,x
CCn1c(=S)[nH]c2c(c1=O)C(C)(C)Cc1ccccc1-2,i,x,9,4*,151*
COc1ccc(O[C@H]2C=C[C@@H](c3ccccc3)O[C@@H]2CO/N=C(\C)CCN2CCCCc3nc(C)c(C)cc32)cc1,x,23*,-9,-1.1,0.6
O=C(O)/C(=C\c1ccco1)NC(=O)c1ccccc1,i,30*,1,0.52,1.4
CC1CCCCN1C(=O)c1cc(-c2ccc(Cl)c(Cl)c2)on1 (centres undefined),x,46*,-20,x,1.4
CNC(=S)N=Nc1c(O)[nH]c2ccc(C(C)C)cc12,i,10,-21,x,6.6*
C=CCSc1ncccc1C(=O)NCc1ccccc1,i,80*,1,-0.6,0.9
CCCCCn1c(=O)[nH]c2cc(C(=O)NCCc3ccc(OC)c(OC)c3)ccc2c1=O,i,38*,0,-0.54,-1.6
O=C(O)c1cccc(N2C(=S)N=C(Nc3ccccc3)C23CCCCC3)c1,i,x,2,0.12,-1.9
CCOc1cc(C)c(-c2onc(C(F)(F)F)c2-c2csc(C)n2)c(O)c1,i,45*,-24,x,-0.87
CC(=O)N1C(=O)c2cccc3cccc(c23)C(=O)N1C(C)=O,i,54*,12,0.57,0.003
Clc1nc(Nc2ccc(N3CCOCC3)cc2)c2ccccc2n1,i,x,-7,-0.93,0.0042
O=C(c1cc(-c2ccccc2O)on1)N1CCc2ccccc2C1,i,8,33*,x,-0.23
SMILES,HSV replic up,Measles CPE,Arbovirus anti,ROMK primary,Cl transport mod
CCOC(=O)c1c(NC(=O)OC)sc2c1CCC2,i,5,-6,x,-1
COn1c(SC(C)C)nc2ccccc2c1=O,i,20,-7,x,0.23
COc1cc(/C=C(\C#N)c2nc3ccc(C)cc3[nH]2)cc([N+](=O)[O-])c1O,i,x,44*,0.18,x
COCCn1c(=S)[nH]c2cc(C(=O)N3CCc4ccccc43)ccc2c1=O,i,59*,10,x,-0.29
CCOC(=O)c1c(NC(=O)C2COc3ccccc3O2)sc2c1CC(C)(C)NC2(C)C (centres undefined),i,47*,-27,x,0.76
Cc1ccc(C(=O)N/C(=C\c2sccc2C)C(=O)NCc2ccncc2)cc1,i,6,6,0.58,0.86
COc1cc(/C=N/Nc2snc(SC)c2C#N)cc(OC)c1OC,i,9,-13,x,-0.81
COc1ccc(Oc2c(C)oc3c(CN4CCOCC4)c(O)ccc3c2=O)cc1,i,34*,9,x,0.24
Cc1c(C(=O)OCCOc2ccc(Br)cc2)sc(=S)n1C,i,x,7,0.28,-1.4
O=C(COc1ccc(Br)cc1Br)NC(=S)N1CCCc2ccccc21,i,10,-2,1.1,11*
CC/C(O)=C1\C(=O)CCCC1=NCc1nc2ccccc2[nH]1,i,x,0,x,-0.8
Clc1ccc2nncn2n1,i,x,14,0.059,1.8
CCCCSc1nnc(-c2ccccc2)c2ccccc12,i,22,-10,x,-0.24

# Source: PubChem BioAssay (several laboratories)
